According to PubChem BioAssay (Tox21):
Results filed as inconclusive are left out. The source made the active and inactive calls. Unless noted, the call rests on the fitted dose curve; in most records, active means well fitted curve in the direction sought with a large enough effect in the repeat runs; inconclusive means weak or mixed curves; inactive means no such curve, though single readings can be large; an effect the other way counts as inactive or inconclusive.

What was measured:
[1] = qHTS assay to identify small molecule agonists of the hypoxia (HIF-1) signaling pathway - cell viability counter screen (AID 1224844; calls by dose curve; further: nearly all actives have a fitted effect of over 50% in size; further: potency means the concentration at half of the fitted maximal effect)
How it was run: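 HRE-bla ME-180 cells, 2,000/well in 0.5% dialyzed FBS medium, treated 17 h at 37C with compounds. Viability read in the same wells as the bla reporter, by CellTiter-Glo luminescence after 30 min at room temperature.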

[2] = qHTS assay to identify small molecule agonists of H2AX (AID 1224845; active means well fitted activation curve with a large enough effect in the signal ratio in the repeat runs, not every such curve was filed as active; the % refers to the signal ratio; further: potency means the concentration at half of the fitted maximal effect)
How it was run: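 Phospho-H2AX Ser139 measured by HTRF (ex 320 nm; em 665 and 620 nm) after 24 hr antibody incubation. Compounds, 15 concentrations, 0.76% DMSO, were applied to CHO-K1 cells for 3hr at 37C before lysis.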

[3] = qHTS assay to identify small molecule agonists of H2AX - cell viability counter screen (AID 1224847; calls by dose curve; further: nearly all actives have a fitted effect of over 30% in size; further: potency means the concentration at half of the fitted maximal effect)
How it was run: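 Viability of CHO-K1 (wild type) cells after 3 hr compound exposure was measured by CellTiter-Glo luminescence.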

[4] = qHTS assay to identify small molecule antagonists of the estrogen related receptor (ERR) signaling pathway from Tox21 library (AID 1224848); further: nearly all actives have a fitted effect of over 50% in size; further: potency means the concentration at half of the fitted maximal effect
How it was run: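 Reading was by luminescence 30 min after ONE-Glo addition. Before that, ERR cells at 2,000 per well had rested 6 h at 37 C/5% CO2 and then received pin-tooled compounds in DMSO for 18 h at 37 C.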

[5] = qHTS assay to identify small molecule agonists of the estrogen related receptor (ERR) signaling pathway from Tox21 library (AID 1224849; calls by dose curve; further: on the % scale 0 is the no-effect control and ±100 the full control effect; nearly all actives have a fitted effect of over 15% in size); conditions: ERR reporter cell line, ONE-Glo luciferase, 18 h; at 92.4 µM (top of the series) unless noted
How it was run: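 ERR reporter cells (NTP line) pre-incubated 6 hours at 37 C, then exposed to compounds for 18 hours at 37 C. ONE-Glo luciferase luminescence was read after 30 minutes at room temperature.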

[6] = A CellTox Green Cytotoxicity Assay to monitor cytotoxicity in HEK293 cells - 0 hour (AID 1224869); further: on the % scale 0 is the no-effect control and ±100 the full control effect; nearly all actives have a fitted effect of over 50% in size
How it was run: (§1)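 HEK293 cells, 600/well, were preincubated 5 hours and then exposed to compounds at 37 C for up to 40 hours. A cell-impermeant cyanine dye staining dead-cell DNA was read by fluorescence at 0, 8, 16, 24, 32 and 40 h time points.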

[7] = qHTS RealTime-Glo MT Cell Viability Assay in HepG2 cells - 40 hour (AID 1224870); further: nearly all actives have a fitted effect of over 50% in size; further: potency means the concentration at half of the fitted maximal effect
How it was run: (§2)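 Real-time viability: cells seeded at 600 per well together with NanoLuc and cell-permeant prosubstrate, compounds added after 5 h incubation. Luminescence tracked at 0, 8, 16, 24, 32 and 40 h of exposure.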

[8] = qHTS RealTime-Glo MT Cell Viability Assay in HEK293 cells - 16 hour (AID 1224872); further: nearly all actives have a fitted effect of over 50% in size; further: potency means the concentration at half of the fitted maximal effect
How it was run: (§3)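 HEK293 cells were seeded at 600 cells/well together with NanoLuc luciferase and cell-permeant prosubstrate, preincubated 5 h at 37 C/5% CO2, then given compound in DMSO by pintool. Luminescence from viable-cell prosubstrate reduction was read repeatedly over 40 h.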

[9] = qHTS RealTime-Glo MT Cell Viability Assay in HepG2 cells - 8 hour (AID 1224873); further: nearly all actives have a fitted effect of over 55% in size; further: potency means the concentration at half of the fitted maximal effect
How it was run: as §2

[10] = A CellTox Green Cytotoxicity Assay to monitor cytotoxicity in HEK293 cells - 24 hour (AID 1224875); further: nearly all actives have a fitted effect of over 45% in size; further: potency means the concentration at half of the fitted maximal effect; on activity change: on the % scale 0 is the no-effect control and ±100 the full control effect
How it was run: as §1

[11] = A CellTox Green Cytotoxicity Assay to monitor cytotoxicity in HepG2 cells - 16 hour (AID 1224876); further: nearly all actives have a fitted effect of over 45% in size; further: potency means the concentration at half of the fitted maximal effect
How it was run: (§4)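 HepG2 cells, 600/well, preincubated 5 h with CellTox Green dye, then exposed to Tox21 compounds in DMSO at 37 C for up to 40 h. Dead-cell DNA fluorescence read at the indicated time point.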

[12] = qHTS RealTime-Glo MT Cell Viability Assay in HepG2 cells - 32 hour (AID 1224877); further: nearly all actives have a fitted effect of over 55% in size; further: potency means the concentration at half of the fitted maximal effect
How it was run: (§5)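 HepG2 cells were seeded at 600 cells/well together with NanoLuc luciferase and a cell-permeant prosubstrate, preincubated 5 h at 37 C/5% CO2, then pin-dosed with compounds in DMSO. Nonlytic luminescence from viable cells was read at each time point.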

[13] = qHTS RealTime-Glo MT Cell Viability Assay in HepG2 cells - 24 hour (AID 1224867); further: nearly all actives have a fitted effect of over 50% in size; further: potency means the concentration at half of the fitted maximal effect
How it was run: as §5

[14] = qHTS RealTime-Glo MT Cell Viability Assay in HEK293 cells - 32 hour (AID 1224868)
How it was run: as §3

[15] = A CellTox Green Cytotoxicity Assay to monitor cytotoxicity in HEK293 cells - 40 hour (AID 1224871); further: nearly all actives have a fitted effect of over 45% in size; further: potency means the concentration at half of the fitted maximal effect
How it was run: as §1

[16] = qHTS RealTime-Glo MT Cell Viability Assay in HEK293 cells - 40 hour (AID 1224874); conditions: RealTime-Glo luminescence; max response: stronger effect = lower value; further: nearly all actives have a fitted effect of over 50% in size; further: potency means the concentration at half of the fitted maximal effect; on max response: on the % scale 0 is the no-effect control and ±100 the full control effect
How it was run: (§6)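 600 cells/well were plated with the nonlytic NanoLuc/prosubstrate reagent, pre-incubated 5 h, then given 23 nL of compound in DMSO. Incubation at 37 C for 40 h, with luminescence from viable-cell-reduced substrate read repeatedly from 0 h.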

[17] = A CellTox Green Cytotoxicity Assay to monitor cytotoxicity in HepG2 cells - 24 hour (AID 1224878); further: nearly all actives have a fitted effect of over 45% in size; further: potency means the concentration at half of the fitted maximal effect; on Cytotoxicity: on the % scale 0 is the no-effect control and ±100 the full control effect
How it was run: as §4

[18] = A CellTox Green Cytotoxicity Assay to monitor cytotoxicity in HepG2 cells - 40 hour (AID 1224879); further: nearly all actives have a fitted effect of over 40% in size; further: potency means the concentration at half of the fitted maximal effect
How it was run: as §4

[19] = qHTS RealTime-Glo MT Cell Viability Assay in HEK293 cells - 0 hour (AID 1224880)
How it was run: as §6

Cc1c(C)c2c(c(C)c1OC(=O)CCC(=O)O)CC[C@@](C)(CCC[C@H](C)CCC[C@H](C)CCCC(C)C)O2
inactive: Potency [2] | Potency [3] | Potency [4] | activity change, positive = activation [5] -23.6% | Potency [6] | Potency [8] | Potency [9] | Potency [10] | Potency [11]
active: Potency [1] 1.4 µM | Potency [7] 55.6 µM | Potency [12] 55.6 µM

CCCCCCCCNC(C)C(O)c1ccc(SC(C)C)cc1 (configuration not stated)
inactive: Potency [2] | activity change, positive = activation [5] -63% [at 42.5 µM]
active: Potency [1] 19 µM | Potency [3] 43.8 µM | Potency [4] 23.7 µM | Potency [13] 13.4 µM | Potency [14] 9.52 µM | Potency [7] 13.4 µM | Potency [15] 16.9 µM | Potency [8] 10.7 µM | Potency [9] 21.3 µM | Potency [16] 8.49 µM | Potency [10] 16.9 µM | Potency [11] 16.9 µM | Potency [17] 16.9 µM | Potency [18] 15.1 µM

CCCCCCCCCCCCCCCCCC[N+](C)(C)C
active: Potency [1] 55.1 µM | Potency [3] 90.1 µM | Potency [4] 24.4 µM | Potency [14] 7.79 µM | Potency [15] 21.9 µM | Potency [8] 24.6 µM | Potency [16] 7.79 µM | Potency [10] 39 µM | Potency [18] 49.1 µM
inactive: Potency [2] | activity change, positive = activation [5] -79.1% | Potency [6] | Potency [19]

CCc1cc(Cc2cc(CC)cc(C(C)(C)C)c2O)c(O)c(C(C)(C)C)c1
inactive: activity change, positive = activation [5] -75.4% | Potency [6] | Potency [19]
active: Potency [1] 11 µM | Potency [2] 50.5 µM | Potency [3] 31.8 µM | Potency [4] 30.6 µM | Potency [13] 49 µM | Potency [7] 54.9 µM | Potency [15] 54.9 µM | Potency [8] 13.8 µM | Potency [9] 49 µM | Potency [16] 21.9 µM | Potency [12] 49 µM

CCCCCCCCCCCCCCCC[N+](C)(C)CCN(Cc1ccc(OC)cc1)c1ncccn1
inactive: Potency [2] | Potency [6] | Potency [19]
active: Potency [1] 21.3 µM | Potency [3] 43.8 µM | Potency [4] 21.1 µM | Potency [13] 6.74 µM | Potency [14] 0.952 µM | Potency [7] 5.35 µM | Potency [15] 19 µM | Potency [8] 1.34 µM | Potency [9] 10.7 µM | Potency [16] 0.952 µM | Potency [10] 8.49 µM | Potency [11] 9.52 µM | Potency [12] 6.01 µM | Potency [17] 6.74 µM | Potency [18] 6.01 µM

Cc1oc(-c2ccccc2)nc1CCC(=O)c1ccc(CC2SC(=O)NC2=O)cc1 (configuration not stated)
inactive: Potency [1] | Potency [2] | Potency [3] | activity change, positive = activation [5] -19.2% [at 42.5 µM] | Potency [13] | Potency [6] | Potency [7] | Potency [15] | Potency [8] | Potency [9] | max response [16] -22.3% | Potency [10] | Potency [11] | Potency [12] | Potency [17] | Potency [18] | Potency [19]

Cc1cccc2c1cc1ccc3cccc4ccc2c1c34
inactive: Potency [1] | Potency [2] | Potency [3] | Potency [4] | Potency [13] | Potency [7] | Potency [9] | Potency [11] | Potency [17] | Potency [18]

CCOc1nc2cccc(C(=O)OC(C)OC(=O)OC3CCCCC3)c2n1Cc1ccc(-c2ccccc2-c2nn[nH]n2)cc1 (configuration not stated)
active: Potency [1] 19.5 µM | Potency [2] 45 µM | Potency [3] 63.5 µM | Potency [4] 34.3 µM | Potency [14] 9.76 µM | Potency [15] 30.9 µM | Potency [8] 11 µM | Potency [10] 34.6 µM | Potency [17] 43.6 µM | Potency [18] 43.6 µM
inactive: activity change, positive = activation [5] -65.4% | Potency [6]

Cn1cc(C(=O)[C@@H]2CCc3nc[nH]c3C2)c2ccccc21
inactive: Potency [1] | Potency [2] | Potency [3] | Potency [4] | activity change, positive = activation [5] -13.3% [at 42.5 µM] | Potency [13] | Potency [6] | Potency [7] | Potency [15] | Potency [9] | Potency [10] | Potency [11] | Potency [12] | Potency [17] | Potency [18] | Potency [19]

CCCN(CCC)c1c([N+](=O)[O-])cc(C(F)(F)F)c(N)c1[N+](=O)[O-]
active: Potency [1] 13.8 µM | Potency [2] 35.6 µM | Potency [3] 50.4 µM | Potency [4] 30.5 µM | Potency [13] 54.8 µM | Potency [15] 54.8 µM | Potency [8] 12.3 µM | Potency [9] 48.9 µM | Potency [16] 19.4 µM | Potency [10] 54.8 µM | Potency [12] 48.9 µM | Potency [18] 54.8 µM
inactive: activity change, positive = activation [5] -75.7% | Potency [6] | Potency [19]

CCCCCCCC/C=C/CCCCCCCC1=NCCN1CCO
active: Potency [1] 54.9 µM | Potency [3] 101 µM | Potency [4] 54.5 µM | Potency [13] 17.4 µM | Potency [7] 17.4 µM | Potency [15] 30.9 µM | Potency [8] 21.9 µM | Potency [9] 43.6 µM | Potency [16] 19.5 µM | Potency [10] 24.5 µM | Potency [11] 21.9 µM | Potency [12] 15.5 µM | Potency [17] 13.8 µM | Potency [18] 12.3 µM
inactive: Potency [2] | activity change, positive = activation [5] -79.9% | Potency [6]

CC(C)(C)C(=O)OCOC(=O)[C@@H]1N2C(=O)[C@@H](NC(=O)[C@H](N)c3ccccc3)[C@H]2SC1(C)C
inactive: Potency [1] | Potency [2] | Potency [3] | Potency [4] | activity change, positive = activation [5] 0.778% [at 42.5 µM] | Potency [13] | Potency [6] | Potency [7] | Potency [15] | Potency [8] | Potency [9] | max response [16] 5.37% | Potency [10] | Potency [11] | Potency [17] | Potency [18] | Potency [19]
